Luciferase inh: inhibitors of firefly (Photinus pyralis) luciferase; P08659; purified P. pyralis luciferase, luminescence, biochemical; Potency, µM (doses to about 115 µM), usual class: inhibitors; 2.5% of 76,000 active; further: potency means the concentration at half of the fitted maximal effect; nearly all actives have a fitted effect of over 65% in size
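Luminescence read by CCD imager after adding enzyme (10nM final) to wells holding compound, titrated in qHTS. Substrates 10uM each D-luciferin and ATP; buffer 50mM Tris acetate pH 7.5, 10mM Mg acetate, Tween-20, BSA.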
NIH3T3 tox: kills NIH 3T3 cells | 4.3% of 94,000 active | Potency, µM (series often up to 96.7 µM), for the others: top-dose activity change, negative = cytotoxicity, hits mostly inhibitors | NIH 3T3 viability, CellTiter-Glo ATP luminescence, 48-72 h; further: potency means the concentration at half of the fitted maximal effect; nearly all actives have a fitted effect of over 55% in size
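ATP-dependent luminescence (CellTiter-Glo) served as the viability signal for NIH 3T3 cells treated with compound for 48 or 72 hr at 37 °C.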
SNCA expr inh: reduces expression of the alpha-synuclein gene. HEK-293 SNCA-luciferase knock-in, luminescence, 24 h. Potency, µM (titrated, usually from 57.2 µM), without a hit: top-dose activity change, negative = inhibition, actives largely listed as inhibitors. 0.17% of 140,000 active;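 further: potency means the concentration at half of the fitted maximal effect; plate controls were DMSO cells for no effect and cell-free wells for full effect; nearly all actives have a fitted effect of over 45% in size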
IP6K1 inhibitor: blocks human inositol hexakisphosphate kinase 1. 0.81% of 140,000 active. IP6K1 kinase, ADP-Glo luminescence, 2 h; stronger effect = lower value. AID 1645851. activity change, % (series mostly up to about 58 µM). Q92551; in the data active means activity change below about -25%
Target sequence (Q92551 whole entry, looked up): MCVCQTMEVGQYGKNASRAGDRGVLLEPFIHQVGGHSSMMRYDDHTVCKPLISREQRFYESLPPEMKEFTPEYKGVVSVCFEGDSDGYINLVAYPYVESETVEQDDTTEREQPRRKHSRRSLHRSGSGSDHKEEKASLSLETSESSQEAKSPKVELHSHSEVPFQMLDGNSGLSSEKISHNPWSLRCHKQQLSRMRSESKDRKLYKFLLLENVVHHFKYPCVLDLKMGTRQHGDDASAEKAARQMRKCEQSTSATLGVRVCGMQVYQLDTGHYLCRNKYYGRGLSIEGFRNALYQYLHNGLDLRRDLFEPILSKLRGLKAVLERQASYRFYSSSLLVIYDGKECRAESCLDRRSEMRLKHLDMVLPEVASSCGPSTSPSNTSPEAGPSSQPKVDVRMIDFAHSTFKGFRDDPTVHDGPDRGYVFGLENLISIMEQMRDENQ
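ADP-Glo luminescence measures ADP made by human IP6K1 during a 2 h RT reaction with ATP/IP6 (mix at 1.3 mM/130 uM); top library doses 57.5 and 19.1 uM final.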
HEK293 viab: counter-screen for SNCA expression inhibitors: cell viability | Potency, µM (highest dose often 57.1 µM), without a hit: at the top dose activity change, negative = cytotoxicity, actives largely listed as cytotoxic | AID 1671193 | HEK-293-SNCA-luc viability, GF-AFC fluorescence, 24 h | 0.12% of 150,000 active;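 further: potency means the concentration at half of the fitted maximal effect; 0% = DMSO-treated cells and -100% = medium-only wells without cells; nearly all actives have a fitted effect of over 30% in size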
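HEK-293-SNCA-luc cells (1500/well) plated 24 h, then exposed 24 h to a dilution series; GF-AFC added 30 min at 37C, fluorescence 405/540 nm; normalised to medium-only and DMSO wells, Hill fit.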
HEK293 tox: cytotoxic compounds in HEK 293 cells; AID 1345083; Potency, µM (top dose mostly 115 µM), for inactives: at the top dose activity change, negative = cytotoxicity, hits mostly inhibitors; 6.6% of 94,000 active; HEK 293 viability, ATP luminescence (CellTiter-Glo), 48-72 h; further: potency means the concentration at half of the fitted maximal effect; nearly all actives have a fitted effect of over 60% in size
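ATP-coupled CellTiter-Glo luminescence served as viability read-out, recorded 10 min after reagent addition at room temperature. HEK 293 cells, 250 cells/well, had been incubated with pintool-transferred compound for 48 or 72 hr at 37 degree Celsius.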
* = called active by the depositor; i = inactive; ? = inconclusive; . = no result shown; [ ] = dose if it differs, or a comment. Shown are actives, neighbours in structure and some others; about 7.3% of the full set was active somewhere. Unless noted, the call rests on the fitted dose curve; in most records, active means well fitted curve in the direction sought with a large enough effect; inconclusive means small, poorly fitted or top-dose-only effect, or another doubt; inactive means no such curve, though single readings can be large; an effect the other way counts as inactive or inconclusive. Unless noted, on the % scale 0 is the no-effect control and ±100 the full control effect.

SMILES | Luciferase inh | NIH3T3 tox | SNCA expr inh | IP6K1 inhibitor | HEK293 viab | HEK293 tox
Cc1ccc(C(=O)NC2CCN(c3ccnc4ccnn34)C2)cc1 (centres undefined) | . | ? | -11%[87.6 µM] | 7 | 4%[87.6 µM] | 63µM*
Cc1cc(-c2nc(-c3c(C)noc3C)cc3c2cc(C)n3CCN(C)C)ccn1 | i | ? | 20%[87.6 µM] | -7 | -4%[87.6 µM] | ?
O=C(NCc1ccc2c(c1)OCO2)C1CCN(C(=O)c2ccc(-c3cncnc3)cc2)CC1 | . | -14% | . | -14 | . | -6%
OCC1(Cc2ccccc2)CCCN(Cc2cnn(-c3cccc(Cl)c3)c2)C1 (centres undefined) | i | 79µM* | -4% | -1 | 10% | 79µM*
Cc1cc(-c2ccc(F)c(C(N)=O)c2)cc(C(C)(C)C)c1 | i | ? | 2% | -6 | -5% | 45µM*
CC(=O)N1CC2(Cc3ccccc3CN2C(C)=O)C1 | i | -1%[138 µM] | 20%[87.6 µM] | 16 | 15%[87.6 µM] | 1%[172 µM]
Cc1ccc(-c2ncc(C(=O)Nc3ccc(F)cc3C)c(-c3ccncc3)n2)cc1 | i | 22µM* | 11% | -4 | -12% | 40µM*
Cn1cccc1C(=O)NCC(=O)N1CCCCCNC(=O)CC1c1ccccc1 (centres undefined) | i | -14% | 52% | 10 | -6% | -9%
COCc1ccc2c(c1)c(OC(C)(C)C(=O)Nc1ccccn1)nn2CCC(C)C | i | 45µM* | 2%[87.6 µM] | 3 | 5%[87.6 µM] | 89µM*
c1ccc(CN(Cc2ccccn2)[C@H]2C[C@H]3CCOC[C@@]3(c3ccccc3)C2)cc1 | . | ? | . | -5 | . | 50µM*
COc1ccc(-c2cc(N3CCCN(C(=O)c4ccc(C)c(C)c4)CC3)n[nH]2)cc1 | i | ? | 4% | 1 | -21% | 45µM*
Cc1nn(-c2ccc(F)cc2)c(C)c1[C@@H]1C=C[C@@H](NC(=O)CC(C)(C)CC(=O)O)C1 | i | ? | 20%[87.6 µM] | -15 | -7%[87.6 µM] | -24%[172 µM]
CN(C(=O)[C@@H]1C[C@@H](c2ccc(F)cc2)N([S+](=O)([O-])c2ccccc2)C1)c1cccnc1 | i | ? | 29%[87.6 µM] | 7 | 5%[87.6 µM] | ?
COc1ccccc1-c1ncc2c(n1)OCCN(c1cccc(C(F)(F)F)c1)C2=O | i | ? | 23%[87.6 µM] | -10 | ? | ?
COc1ccc(CN2CCC3(CC2)C(=O)NCN3Cc2ccc(Cl)cc2)cc1 | i | ? | -2% | -9 | 6% | 40µM*
COc1ccccc1C(=O)N1CCC(C(=O)N2CCC(c3nc4ncccc4[nH]3)CC2)C1 (centres undefined) | . | -5% | 6% | 8 | 4% | i
O=C(NC1CCN(c2nccc(Nc3ccccc3Cl)n2)CC1)C1CCCC1 | . | 28µM* | -39% | 1 | 0% | ?
COCc1nnc(NC(=O)Cn2nc3c(cc2=O)CCCCC3)s1 | i | -16% | 12% | 14 | 3% | -7%
Cc1nc(N2CCC(NC(=O)c3nn(C)c4ccccc34)CC2)cc(C(F)(F)F)n1 | i | ? | ? | 10 | -9% | 45µM*
CC(C)CCN1CCC(N2CCN(C(=O)c3ccc(Cl)s3)CC2)C1=O (centres undefined) | i | -9% | -20% | 13 | -3% | ?
Cc1ccc(S(=O)(=O)N2CC[C@H](c3nc4ccccc4[nH]3)C2)cc1 | i | 89µM* | ? | 8 | 2%[87.6 µM] | ?
O=C(NCC(F)F)C1CCCN1c1nccc(Nc2ccccc2F)n1 (centres undefined) | . | -28% | -14% | -2 | -6%[12.5 µM] | -12%
Cc1ccccc1CC(=O)N1CCCC(c2noc(COc3ccccc3)n2)C1 (centres undefined) | i | ? | -4% | 27 | -2%[12.5 µM] | 45µM*
CCS(=O)(=O)Nc1ccc(C)n(CC(=O)NC(C)c2ccccc2)c1=O (centres undefined) | i | -14% | 0% | 11 | 14% | -2%
COc1cccc([S+](=O)([O-])NC[C@@H]2CC[C@H]3C[C@@H]2C3(C)C)c1 | i | ? | 7.1µM* | 2 | ? | 100µM*
SMILES | Luciferase inh | NIH3T3 tox | SNCA expr inh | IP6K1 inhibitor | HEK293 viab | HEK293 tox
Cc1nn(-c2ccccc2)c2c1C(C)N(C1CCN(C(=O)c3ccccc3)C1)C2=O (centres undefined) | . | ? | . | -1 | . | 45µM*
COc1ncccc1-c1nc(-c2c(C)noc2C)cc2cc(C(C)C)oc12 | i | ? | 31%[87.6 µM] | -9 | -7%[87.6 µM] | 89µM*
C#CCNC(=O)c1onc(-c2ccc(F)cc2)c1[C@H](C)O | i | -36%[230 µM] | 6%[87.6 µM] | -3 | -12%[87.6 µM] | -22%[230 µM]
COc1ccc(C(=O)Nc2ncc(-c3ccc(OC)nc3)c3c2OCC3)cc1 | ? | ? | -18%[87.6 µM] | -3 | 4%[87.6 µM] | -21%[172 µM]
O=C(Nc1ccccc1F)N1CCC2(CCC2N2CCOCC2)CC1 (centres undefined) | . | 0% | 14% | 4 | 11% | 3%
CN1C(=O)CO[C@H](c2ccc(NC(=O)c3cccnc3)cc2)[C@H]1CO | i | 2%[174 µM] | -20%[87.6 µM] | -8 | 8%[87.6 µM] | i
COc1ccc(-c2cc(N3CCC(NC(=O)C4(c5ccccc5)CC4)CC3)n[nH]2)cc1 | i | ? | -2% | 21 | 7% | ?
c1ccc(Nc2cc3c(cn2)CN(Cc2ccccn2)CCN3)cc1 | i | ? | 30%[87.6 µM] | -19 | -20%[87.6 µM] | ?
CN(CCC(O)c1ccccc1)c1nccc(-c2cccnc2)n1 (centres undefined) | i | ? | ? | 2 | -4% | 32µM*
COC(=O)C1=C(C)N=C2SC=C(CC(=O)N3CCCC3)N2C1c1ccc(C)cc1C (centres undefined) | i | 25µM* | 6% | 8 | 22% | ?
COc1ccc(Cl)cc1-c1ccc2c(c1)C(=O)N1CCN(C(=O)COc3ccccc3)C[C@@H]1C(=O)N2 | i | ? | -21% | -8 | -10% | ?
COc1ccc(C2(C(=O)N3CCC(N4CC5CC(C4)[C@H]4CCCC(=O)N4C5)CC3)CC2)cc1 (some centres undefined) | i | i | -6% | 6 | 6% | 1%
O=C(c1ccccc1F)N1CCC2(CC1)NCCc1c2[nH]c2ccccc12 | i | -6% | 59% | 6 | -9%[12.5 µM] | 79µM*
Cc1cc2cc(-c3c(C)noc3C)nc(NCC3CC3)c2o1 | i | ? | 8%[87.6 µM] | -8 | 8%[87.6 µM] | ?
O=C1NCCCCCN(C(=O)CN2CCOCC2)[C@H]2CCC[C@@H]12 | i | -15% | ? | 5 | 9% | -9%
O=C(c1ccccc1Cl)N1CCN(c2nccc(Nc3ccccc3Cl)n2)CC1 | . | ? | 6% | 17 | 1% | 45µM*
O=c1cc(-c2ccccn2)oc2c(Nc3cccnc3)nccc12 | i | 11µM* | -11%[87.6 µM] | -19 | -15%[87.6 µM] | ?
